# Results as given in PubChem BioAssay (NCATS).
# Records with an inconclusive call do not appear. Unmarked numbers belong to inactive results. Active and inactive are the calls of the source. The call rests on the fitted dose curve; in most records, active means well fitted inhibition curve with a large enough effect; inconclusive means small, poorly fitted or top-dose-only effect; inactive means flat fitted curve, though single readings scatter. Where a SMILES comes first, the peptide text is derived from it. Bridges are numbered along the chain shown (N, C = ends).
# Assay: P-glycoprotein substrates identified in KB-8-5-11 adenocarcinoma cell line, qHTS therapeutic library screen (AID 1346987); further: nearly all actives have a fitted effect of over 65% in size
# Conditions: KB-8-5-11 (P-gp overexpressing) viability, CellTiter-Glo, 72 h; series mostly up to 44.5 µM; activity change, negative = cytotoxicity: at the top concentration
# Summary of the method: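 Luminescence from CellTiter-Glo, read 5 min after addition, quantified survival of KB-8-5-11 (P-gp-overexpressing) cells exposed to compounds for 72 h. AC50 was derived from concentration-response curves.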
# On the % scale 0 is the no-effect control and ±100 the full control effect; potency means the concentration at half of the fitted maximal effect.
SMILES,"activity change, negative = cytotoxicity",Potency,outcome
CC#CCC(C)[C@H](O)/C=C/[C@@H]1[C@H]2c3cccc(CCCC(=O)O)c3O[C@H]2C[C@H]1O (stereo not given in full),6.96%,–,–
C[C@@H](Nc1ncnc2[nH]c(-c3ccc(O)cc3)cc12)c1ccccc1,–,8.2 µM (active),–
COC1=C(C(=O)O)N2C(=O)[C@@H](NC(=O)[C@H](N)C3=CCC=CC3)[C@H]2SC1,1.24%,–,–
Cc1ccc(OC[C@H](O)[C@H](C)NC(C)C)c2c1CCC2,2.96%,–,–
CCC(c1ccccc1)c1noc(CCN(CC)CC)n1 (stereo not given),4.3%,–,–
COc1cc(CCO)ccc1O[C@@H]1O[C@H](CO)[C@@H](O)[C@H](O)[C@H]1O,-3.09%,–,–
NCCCC[C@H](NC(=O)[C@@H]1CCCN1C(=O)[C@@H]1CSSC[C@H](NC(=O)CNC(=O)CNC(=O)CN)C(=O)N[C@@H](Cc2ccc(O)cc2)C(=O)N[C@@H](Cc2ccccc2)C(=O)N[C@@H](CCC(N)=O)C(=O)N[C@@H](CC(N)=O)C(=O)N1)C(=O)NCC(N)=O (H-GGGCYFQNCPKG-NH2; disulfide 4-9),-10.6%,–,–
CC(C)(C)c1ccc(-c2nc3c(N4CCN(Cc5ccc6nccnc6c5)CC4)cccc3[nH]2)cc1,–,13 µM (active),–
O=C(O)[C@@H](O)[C@H](O)[C@H](O)[C@@H](O)C(=O)O (tested in a mixture with another compound),8.11%,–,–
Nc1ncnc(Nc2ccc(Cl)cc2)n1,-12.4%,–,–
COC1CC(O[C@H]2CC[C@]3(C)C4CC[C@]5(C)C(C6=CC(=O)OC6)=CCC56OC46CC[C@@H]3C2)OC(C)C1O[C@@H]1O[C@H](CO[C@@H]2O[C@H](CO)[C@@H](O)[C@H](O)[C@H]2O)[C@@H](O)[C@H](O)[C@H]1O (stereo not given in full),–,3.1 µM (active),–
C=C1/C(=C/C=C2\CCC[C@]3(C)[C@@H]([C@@H](C)OCCC(O)(CC)CC)CC[C@@H]23)C[C@@H](O)C[C@@H]1O,-17.5%,–,–
Cc1cc(N2CCN(C(=O)Oc3ccc(-c4ccccc4)cn3)CC2)c2ccccc2n1,–,14.6 µM (active),–
CCCCc1cc2c(=O)c(C(=O)OC)c[nH]c2cc1OCc1ccccc1,6.24%,–,–
CCCNCCc1ccc(NS(=O)(=O)c2ccc(OC(F)(F)F)cc2)cc1,-6.03%,–,–
Oc1cccc(C2NC(=S)Nc3cccc(F)c32)c1 (stereo not given),–,23.1 µM (active),–
NCCCC[C@H](NC(=O)[C@@H]1CCCN1C(=O)[C@@H]1CSSC[C@H](N)C(=O)N[C@@H](Cc2ccc(O)cc2)C(=O)N[C@@H](Cc2ccccc2)C(=O)N[C@@H](CCC(N)=O)C(=O)N[C@@H](CC(N)=O)C(=O)N1)C(=O)NCC(N)=O,–,inactive,–
COC(=O)/C=C/C=C/C(=O)OC1C=C2COC(=O)C2(O)C2(C)CCCC(C)(C)C12 (stereo not given),3.63% [at 17.3 µM],–,–
COc1ccc(C2NC(=S)N3C(c4ccc(OC)c(OC)c4)NC(=S)N23)cc1OC (stereo not given),6.36%,–,–
C=CS(=O)(=O)NC1CCN(C(=O)CNc2cc(I)c(Cl)cc2OC)CC1,–,14.6 µM (active),–
COc1ccc(S(=O)(=O)n2cnc3cc(C)c(C)cc32)cc1,-19.4%,–,–
C=C1C(=O)OC2C=C(C)CC/C=C(\CO)CC(O)C12 (stereo not given),–,–,inactive
CO[C@@H]1[C@@H](O[C@@H]2O[C@H](C)[C@@H](O[C@H]3C[C@@](C)(O)[C@@H](OC(=O)CC(C)C)[C@H](C)O3)[C@H](N(C)C)[C@H]2O)[C@@H](CC=O)C[C@@H](C)[C@@H](O)/C=C/C=C/C[C@@H](C)OC(=O)C[C@H]1O,–,inactive,–
COc1ccc(CNc2nc(N(CCO)CCO)nc3c2ncn3C(C)C)cc1,–,5.8 µM (active),–
CNc1cc2[nH]c(=O)n(-c3ccc(NC(=O)NS(=O)(=O)c4ccc(Cl)s4)cc3)c(=O)c2cc1F,4.6%,–,–
COc1ccc(CN2CCN(C(=O)CCNC(=O)c3ccc(C(C)(C)C)cc3)CC2)cc1,-27%,–,–
O=C(NC1(c2ccccc2)CC1)c1c(CN2CCC(N3CCCCC3)CC2)c(-c2cccc(C(F)(F)F)c2)nc2cc(Br)ccc12,–,23.1 µM (active),–
COC1CC/C=C(\C)C(=O)Nc2cc(O)cc(c2)CC(C)CC(OC)C(O)C(C)/C=C(\C)C1OC(N)=O (stereo not given),–,–,inactive [at 17.3 µM]
CC(=O)OC[C@]12[C@H](OC(C)=O)[C@H](OC(=O)c3ccccc3)[C@@H]3[C@@H](OC(C)=O)[C@]1(OC3(C)C)[C@H](C)C[C@H](OC(C)=O)[C@@H]2OC(=O)c1ccccc1,-5.28% [at 17.3 µM],–,–
C=C1C(=O)O[C@@H]2[C@H]3C(C)=CC(=O)C3=C(C)CC[C@@H]12,–,14.6 µM (active),–
